In all, about 290,000 compounds went through this assay and about 27,000 (9.3%) were called active. The entries come from a sample that favours actives as a whole. Unmarked numbers belong to inactive results. Cut-off read from the data, not from the text of the source: active = inhibition mostly above about 28% (no sharp cut-off); inactive = mostly below about 43%.

A short description of this assay: A qHTS for Small Molecule Inhibitors of Shiga Toxin. Note: 0% is about no effect. Particulars: Vero cells, Shiga toxin protein synthesis inhibition reporter; at 38.7 µM, active compounds read high.
In the case of `Cc1cc(C)c2c(=O)[nH]c(SCC(=O)Nc3ccc(Br)cc3)nc2n1`, the inhibition is 3.52%. Turning to `COc1cccc2sc(NNC(=O)c3nc4ccccc4s3)nc12`, the inhibition was 19.2%.

In the case of `CCCc1nnc(NC(=O)CCC(=O)N2CCN(S(=O)(=O)c3ccc(OC)cc3)CC2)s1`, the inhibition is 4.3%. With `CN(C(=O)CN1C(=O)CCSc2ccc(S(=O)(=O)N3CCCC3)cc21)c1ccccc1`, the inhibition was -7.94%. With `CC1CCN(S(=O)(=O)c2nnc(NC(=O)COc3ccccc3F)s2)CC1`, the inhibition was 2.6%. As to `Oc1ccc(-n2nnnc2SCc2c(F)cccc2Cl)cc1`, the inhibition was -2.08%. As for `CC1C(=O)N(Cc2ccccc2)c2ccccc2N1C(=O)c1ccccc1` (stereo unspecified), the inhibition is 2.9%.

`COc1ccc(NS(=O)(=O)c2ccc(NC(=S)NC(=O)CC(C)C)cc2)cc1`: the inhibition was -7.41%. Consider `COc1ccc(-c2ccc(CCC(=O)O)n2NC(=O)c2ccc(C(C)(C)C)cc2)cc1`, for which the inhibition is 21% (active). As to `Cc1ccccc1N1CCN(C2CCCN(C(=O)c3cn4c(C)cccc4n3)C2)CC1` (stereo unspecified), the inhibition was -3.16%.

As to `COC(=O)Cn1cc(C(=O)c2cccs2)c2ccccc21`, the inhibition was 2.14%.

As for `Cc1cccc(-c2nc(Nc3ccc(O)cc3)c3ccccc3n2)c1`, the inhibition was -1.6%. As for `CC(=O)Nc1ccc(-c2cn3cccnc3n2)cc1`, the inhibition was 52.4% (active).

For `O=C(CSc1nnc(-c2ccc([N+](=O)[O-])cc2)o1)Nc1ccccn1`, the inhibition was 88.1% (active). As to `COc1ccc(/C=N/Nc2cc(N3CCOCC3)nc(C)n2)c(OC)c1`, the inhibition is 6.01%.

As to `CCN(CC(=O)Nc1ccc2c(c1)OCO2)S(=O)(=O)c1ccccc1`, the inhibition is 2.17%.

As to `C=CCNC(=O)c1cc(-c2ccccc2O)on1`, the inhibition is 98.8% (active). Consider `CCOc1ccc(-n2c(SCC(N)=O)nnc2-c2ccco2)cc1`, for which the inhibition was 1.48%. With `CC1CCCC(NC(=O)c2cccc(N3CCCC3=O)c2)C1C` (stereo unspecified), the inhibition is 87.5% (active). In the case of `CC(=O)c1cccc(NC(=O)c2cc(C)nn2-c2ccccc2)c1`, the inhibition was 30.5%. The figure for `Cn1c(=O)c2c(nc(Br)n2CCSc2nc3ccccc3o2)n(C)c1=O` is -12.2%; for `Cc1cnc(NC(=O)CSc2nnc(-c3ccc(Cl)cc3Cl)n2N)s1` it is 20.9% (active).

As to `O=C(/C=C/c1ccc([N+](=O)[O-])o1)NNC(=O)c1ccc(F)cc1`, the inhibition is 120% (active). In the case of `CCOc1ccc(OCC(=O)Nc2c3c(nn2C(C)(C)C)CS(=O)(=O)C3)cc1`, the inhibition was -5.61%. Turning to `Cc1ccc(NC(=O)Nc2ccccc2)c(Br)c1`, the inhibition is 105% (active).

Regarding `COCCN1C(=O)C(=O)/C(=C(/O)c2ccc(S(=O)(=O)N3CCOCC3)cc2)C1c1ccc(OC)c(OC)c1` (stereo unspecified), the inhibition is -8.01%. As for `CC(=O)c1ccc(NC(=S)NC(=O)CC(C)C)cc1`, the inhibition was 26.8% (active).

With `Cc1ccc(-n2c(C)cc(/C=N\NC(=O)CC(=O)NC(C)C)c2C)cc1`, the inhibition is 21.4%.

For `O=C(COc1cc2oc(=O)c3c(c2cc1Cl)CCC3)NCCCN1CCOCC1`, the inhibition is -7.49%. Under `COc1ccccc1Nc1nc(N)nc(CSC(=S)N2CCOCC2)n1` stands 68.3%. `CC(=O)Oc1ccccc1C1=NN(C(C)=O)C(c2ccccc2)C1` (stereo unspecified): the inhibition is 18.4%. Consider `O=C(COc1ccccc1)Nc1ccc(C(=O)N2CCCC2)cc1`, for which the inhibition was 9.15%.

As to `COCn1c(C(O)c2ccccc2)cc2ccccc21` (stereo unspecified), the inhibition was -6.57%.

Take `COc1ccccc1CCNS(=O)(=O)c1cc2c3c(c1)C(C)C(=O)N3CCC2` (stereo unspecified): the inhibition was -4.37%.

Take `CCOC(=O)CSc1nnc(CNc2nc(-c3ccccc3)cs2)n1C`: the inhibition is 9.53%.

As to `CCOc1ccc(NC(=O)CSc2nncn2C)cc1`, the inhibition is -2.49%. Turning to `CC(=O)n1c(C=Nc2ccccc2)c(O)c2ccccc21`, the inhibition was 49.2% (active).

`COc1cc(C2CC(=O)c3cnc(NC(C)=O)nc3C2)cc(OC)c1OC` (stereo unspecified): the inhibition is 21.5%. Under `CCN(CC)c1ccc2cc(C(N)=O)/c(=N\NC(=O)c3ccncc3)oc2c1` stands 24.7%.

Consider `CSCC[C@H](NC(=O)OC(C)(C)C)C(=O)N/N=C/c1cc2ccc(C)cc2nc1Cl`, for which the inhibition was -11.9%. With `Cn1cc([N+](=O)[O-])c(C(=O)Nc2cnn(Cc3ccc(F)cc3)c2)n1`, the inhibition was 7.88%.

For `CCOc1ccc(OCc2ccc(C(=O)N(C)c3ccccc3)o2)cc1`, the inhibition was 13%. Turning to `Cc1nc(Cl)cc(N/N=C/c2ccccc2)n1`, the inhibition was 47.5%. As to `COc1ccc(C(=O)NCc2nnc(SCC(=O)Nc3cccc(OC)c3)o2)cc1`, the inhibition is -4.36%.

For the compound `Cc1ccc(-c2noc(CNC(=O)c3ccoc3C)n2)cc1`, the inhibition was -9.24%. Regarding `Cc1nc(NC(=O)C2CCCCC2)sc1C`, the inhibition is 61.6% (active). Consider `Cc1cccc(C(=O)Nc2ccc(C(=O)/C=C/c3cccs3)cc2)c1`, for which the inhibition was 99.7% (active). Turning to `Cc1cc(C)c[n+](-c2nc3ccccc3nc2[N-]S(=O)(=O)c2cccs2)c1`, the inhibition was 1.54%.

With `COc1ccc(N(CC(=O)NCCSCc2cccc(Cl)c2)S(C)(=O)=O)cc1`, the inhibition was -2.69%. On to `CCCCOc1ccc(-c2ncc(C(=O)OCC)c(N)n2)cc1`, for which the inhibition was 21.7%. `Cc1ccc(NC(=O)C2CCCN2C(=O)OCc2ccccc2)cc1C` (stereo unspecified): the inhibition is -4.8%. With `COc1ccc2c(c1)C(NS(=O)(=O)OCC(Cl)(Cl)Cl)CCC2` (stereo unspecified), the inhibition is -7.98%.

Take `COc1ccccc1OCc1ccc(C(=O)NC(C)c2ccccc2)o1` (stereo unspecified): the inhibition was -4.29%. Under `Cc1ccc(C(=O)NNC(=O)c2cc3cc4ccccc4nc3s2)cc1` stands -14.9%. Consider `O=C(Cc1ccc(Cl)c(Cl)c1)Nc1ccc(SC(F)F)cc1`, for which the inhibition was 43% (active). Take `CC(C)(C)OC(=O)N/N=C/c1cn(-c2ccccc2)nc1-c1cccnc1`: the inhibition is -2.23%.

As to `COc1ccc(/C=C(\C#N)c2c[nH]c3ccccc23)cc1`, the inhibition was 68% (active). Consider `COc1ccc(C(=O)/C=C/c2ccc(OC3CSC3)cc2)cc1`, for which the inhibition was 2.97%.

As for `O=C1N=C(N2CCCC2)S/C1=C\c1cccc(Br)c1`, the inhibition is 34.8%. Consider `C/C(=N\Nc1nc(Nc2ccccc2)nc(N2CCOCC2)n1)c1cccs1`, for which the inhibition is -5.79%. For the compound `Cc1ccc(OCCCCc2c(C)n[nH]c2C)cc1`, the inhibition was 25.2%.

`O=C(CSCc1ccc(Cl)cc1)N1CCN(Cc2ccc3c(c2)OCO3)CC1`: the inhibition is 1.49%. The figure for `Cc1cccc(N(C)C(=O)CN2C(=O)COc3ccc(S(=O)(=O)N4CCCCCC4)cc32)c1` is 4.44%; for `CCn1c(/C=N/NC(=O)c2ccc(OC)cc2)nc2ccccc21` it is 15%; for `O=C(NCC1CC1)C1(C(F)(F)F)C/C(=C\CCO)CCCO1` (stereo unspecified) it is 2.98%. For the compound `COc1ccc(NC(=O)NNC(=O)COc2cc(C)c(Cl)c(C)c2)c(OC)c1`, the inhibition was -7.12%. As for `CCCNC(=O)c1ccc(Cl)c(Cl)c1`, the inhibition is -6.36%. In the case of `CN(C(=O)CCNC(=O)Cn1ccc2ccccc2c1=O)c1ccc(Br)cc1`, the inhibition was -19.7%. In the case of `Cc1cc(NC(=O)c2ccc(F)cc2)ccc1NC(=O)c1ccco1`, the inhibition was 39.7%. Under `CCC(=O)c1cc2c(cc1NC(=O)c1cccs1)OCCO2` stands -21.9%; under `O=S(=O)(Nc1cccc2cccnc12)c1cccc2cccnc12`, -6.53%. Regarding `Cc1cccc(OCC(=O)NCCCNC(=O)c2ccccn2)c1`, the inhibition was -11.4%. Under `CCOC(=O)C1CCN(c2ccc(C(=O)O)cc2[N+](=O)[O-])CC1` stands -7.98%; under `CC1CN(CC(=O)NC(C)c2ccccc2)CC(C)O1` (stereo unspecified), -5.21%.

On to `CCOc1ccc(/C=N/NC(=O)C(C)Sc2ccccn2)cc1OCC` (stereo unspecified), for which the inhibition was -9.85%. In the case of `Cc1ccc(-n2nc3c(=O)n(C(C)C(=O)NCc4ccc5c(c4)OCO5)nc(C)c3c2C)cc1` (stereo unspecified), the inhibition is -4.41%. For the compound `COc1ccccc1NC(=O)/C=C/C(=O)O`, the inhibition is -5.02%.

Regarding `CCc1ccc(C(=O)NC(=S)Nc2ccccc2N2CCOCC2)cc1`, the inhibition was -5.58%. Under `O=C(NCc1ccccc1Cl)c1ccc2c(=O)n(CC3CCCO3)c(=S)[nH]c2c1` (stereo unspecified) stands 28.6%; under `O=C(CN1C(=O)COc2ccccc21)NCCN1CCc2ccccc2C1`, 29.8%; under `O=C(c1cccc(N2CCCC2=O)c1)N1CCOCC1`, 20.2%. Turning to `COCCCNC(=S)NC(=O)c1ccc([N+](=O)[O-])cc1`, the inhibition was 34% (active). `COc1ccc(/C(N)=N/OC(=O)Cc2ccccc2)cc1`: the inhibition is 90% (active).

Turning to `COc1ccc(S(=O)(=O)N(C)CC(=O)Nc2ccc3c(c2)OCCO3)cc1OC`, the inhibition was 24.6%. `CC(C)Cc1nnc(NC(=O)CN2C(=O)NC3(CCCCC3)C2=O)s1`: the inhibition was -8.2%. On to `O=S(=O)(Nc1cccc(-n2cnnn2)c1)c1cnc(Cl)c(Cl)c1`, for which the inhibition is -9.74%.

As to `COc1cc2ccccc2cc1C(=O)Nc1nc(C)c(C(C)=O)s1`, the inhibition was 69.5% (active). On to `Cc1cccc(N2CCN(C(=O)CCS(=O)(=O)c3ccc4c(c3)NC(=O)C(C)S4)CC2)c1C` (stereo unspecified), for which the inhibition is -11.3%. In the case of `COc1ccc(C(CNC(=O)COc2ccccc2OC)N2CCCCC2)cc1` (stereo unspecified), the inhibition was -20.7%. As to `COc1ccc(OCCC(=O)c2ccc(OC)cc2)cc1`, the inhibition is -6.88%. With `O=[N+]([O-])c1cccc(S(=O)(=O)NCc2ccccn2)c1`, the inhibition is -7.29%.

(Values after PubChem BioAssay AID2315 (National Center for Advancing Translational Sciences (NCATS), 2010).)
